Data from PubChem BioAssay (Tox21).
Results filed as inconclusive are left out. Entries that show only a call come without a potency. Values without a mark were called inactive. The source made the active and inactive calls. Calls follow the shape of the full dose curve.

Experiment: p53 small molecule agonists, cell-based qHTS assay with rat liver microsomes: qHTS cell viability counter screen (AID 1963580); also: nearly all actives have a fitted effect of over 45% in size
Settings: p53RE-bla HCT-116 + rat microsomes, ATP viability, 16 h; series mostly up to 66 µM
Description: National Center for Advancing Translational Sciences [NCATS]
Division of Preclinical Innovation [DPI]
U.S. Environmental Protection Agency [EPA]
National Institutes of Environmental Health Sciences [NIEHS]
National Toxicology Program [NTP]
U.S. Food and Drug Administration [FDA]
p53, a tumor suppressor protein, is activated following cellular insult, including DNA damage and other cellular stresses. The activation of p53 regulates cell fate by inducing DNA repair, cell cycle arrest, apoptosis, or cellular senescence. The activation of p53, therefore, is a good indicator of DNA damage and other cellular stresses. The CellSensor p53RE-bla HCT-116 cell line contains a stably integrated beta-lactamase reporter gene under control of the p53 response elements. The activation of the reporter gene under culture conditions can be detected by fluorescence intensity. This cell line was used to screen the Tox21 10K compound library in the condition of presence of rat liver microsomes and to identify agonists that activate the p53 signaling pathway after in vitro metabolic activation (Ooka et al., Archive of Toxicology 96:1975-1987, 2022). The cytotoxicity of the Tox21 compound library against the p53 RE-bla HCT-116 cell line was tested in parallel by measuring the intra cellular ATP content in the same wells.
Tox21 Assay Protocol Summary:
The p53RE-bla cells were dispensed at 4,000cells/3ul/well in 1536-well black-clear bottom plates. After the assay plates were incubated at 37 C, 5% CO2 incubator for 5 hours, 23 nL of compounds dissolved in DMSO, positive controls or DMSO only was transferred to the assay plate. Following compound addition, 3 uL of rat liver microsomes (Molecular Toxicology, Boone, NC) at final concentration of 0.5 mg/mL and 1uL of B-Nicotinamide adenine dinucleotide 2'-phosphate (NADPH) at final concentration of 0.5 mg/mL were transferred to the assay plate. The plates were incubated at 37 C for 16 hours. 1 uL of LiveBLAzer detection mixture was added to each well and the plates were incubated at room temperature in the dark for 2 h. Fluorescence intensity at 460 and 530 nm emission and 405 nm excitation were measured by an Envision plate reader. For cell viability readout that measures cytotoxicity, 4 ul/well of CellTiter-Glo reagent was added into the assay plates using a Flying Reagent Dispenser. After 30 min incubation at room temperature, the luminescence intensity in the plates was measured using a ViewLux plate reader.
Potency is read from the fitted curve at half-maximal effect.

| Structure (SMILES) | Potency | activity change, negative = cytotoxicity |
| --- | --- | --- |
| CCC(C)(C)CC | inactive |  |
| Nc1nc(N)c2nc(-c3ccccc3)c(N)nc2n1 | inactive |  |
| NCCC(O)(P(=O)(O)O)P(=O)(O)O | inactive |  |
| CCC/C=C/CO | inactive |  |
| Clc1ccc2c(Cl)ccnc2c1 | inactive |  |
| CC(c1cc2ccccc2s1)N(O)C(N)=O (stereo not given) | inactive |  |
| C1CCCCC1 | inactive |  |
| CCCCCCCC/C=C\CCCCCCCC(=O)OCCCC |  | 7.39% [at 13.5 µM] |
| Nc1c(Br)cc([N+](=O)[O-])cc1Br | inactive |  |
| [Cl][In]([Cl])[Cl] | inactive |  |
| C(=C\c1ccccc1)/c1ccccc1 | inactive |  |
| C=CCn1cc[n+](C)c1 | inactive |  |
| N#CCc1cccc(C(F)(F)F)c1 | 45.8 µM (active) |  |
| CCC(=O)OC(C)(C)C1CC=C(C)CC1 (stereo not given) | inactive |  |
| CC(=O)[C@H]1CC[C@H]2[C@@H]3CCC4=CC(=O)CC[C@]4(C)[C@H]3CC[C@]12C | inactive |  |
| CCCCCCOC(=O)c1ccccc1O | inactive |  |
| CC(=O)c1ccc(O)c(C(N)=O)c1 | inactive |  |
| CC(O)C(CO)C(C)O (stereo not given) | inactive |  |
| CCCCCCCCCCCCCCCC(=O)NCCO | inactive |  |
| CC(C)C(=O)OC(=O)C(C)C | inactive |  |

| Structure (SMILES) | Potency | activity change, negative = cytotoxicity |
| --- | --- | --- |
| SCCSCCS | inactive |  |
| CCCCOC(=O)C(=O)OCCCC | inactive |  |
| CC/C=C\CCO | inactive |  |
| CC(=O)O[C@@H]1C[C@@H]2CC[C@@]1(C)C2(C)C | inactive |  |
| CC(C)c1ccc2c(C(C)C)cc(C(C)C)c(S(=O)(=O)O)c2c1 | inactive |  |
| NS(=O)(=O)c1cc2c(cc1Cl)NC(C1CC3C=CC1C3)NS2(=O)=O (stereo not given) | inactive |  |
| CC(=O)Oc1cccc(O)c1 | inactive |  |
| CCCCCCCCS | inactive |  |
| O=C1OC2(c3ccc(O)cc3Oc3cc(O)ccc32)c2ccccc21 | inactive |  |
| COC(=O)CCCCC(=O)O | inactive |  |
| CCN(C=O)CC | inactive |  |
| CO[C@@H]1[C@@H](O[C@@H]2O[C@H](C)[C@@H](O[C@H]3C[C@@](C)(O)[C@@H](O)[C@H](C)O3)[C@H](N(C)C)[C@H]2O)[C@@H](CC=O)C[C@@H](C)[C@@H](O[C@@H]2CC[C@H](N(C)C)[C@@H](C)O2)/C=C/C=C/C[C@@H](C)OC(=O)C[C@H]1OC(C)=O | inactive |  |
| CNC(=O)[C@H]1O[C@@H](n2cnc3c(NCc4cc(Cl)ccc4OCc4cc(C)no4)ncnc32)[C@H](O)[C@@H]1N | inactive |  |
| CC1CCC(C(C)(C)O)CC1 (stereo not given) | inactive |  |
| C=CC(=O)NCOCC(C)C | inactive |  |
| C[C@@H]1CC(=O)NN=C1c1ccc(NN=C(C#N)C#N)cc1 | inactive |  |
| C1=Cc2ccccc2C1 | inactive |  |
| COc1ccccc1NC(=O)CC(C)=O | inactive |  |
| N[C@H](C(=O)O)c1ccc(O)cc1 |  | 4.85% [at 13.5 µM] |
| Cc1ccccc1OCC1CO1 (stereo not given) | inactive |  |
